Data from PubChem BioAssay.
Records with an inconclusive call do not appear. Calls of active or inactive are those of the source.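 The calls were made as follows, unless noted: active = differentiation response of at least 50%, scaled between solvent and reference control, from cells with both markers; inactive = the rest.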

Columns and labels:
[1] = rapamycin-like changes in RPL19A-GFP expression – cell-based, S. cerevisiae, multiplex flow cytometry, primary screen (AID 1862; in the data active = percent of DMSO control GFP below about 86%;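 also: lower values mimic rapamycin by blocking the RPL19A rise seen in DMSO cells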); conditions: S. cerevisiae RPL19A-GFP strain, flow cytometry fluorescence, 3 h; at 10 µM; stronger effect = lower value
[2] = TOR pathway GLN3 branch reporter MEP2-GFP changes – S. cerevisiae, multiplex flow cytometry, primary screen (AID 1867;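 active = GFP response, as percent of the DMSO control, above the screen-wide mean plus 3 SD, about 139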;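 also: median GFP channel fluorescence of barcode-gated MEP2-GFP cells measured by flow cytometry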); conditions: S. cerevisiae MEP2-GFP strain, 3 h, at 10 µM, stronger effect = higher value, 100% means same as DMSO wells
[3] = TOR pathway RTG branch CIT2 reporter changes – S. cerevisiae, GFP fusion, multiplex flow cytometry, primary screen (AID 1870;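 active = percent response above a set limit, the screen-wide mean plus 3 SD, cut at about 130% in these data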;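 also: barcoded CIT2-GFP strain pooled with four other GFP strains with rapamycin as positive control; median GFP fluorescence per well over plate mean of DMSO wells so 100% = DMSO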); conditions: S. cerevisiae CIT2-GFP expression, 3 h, at 10 µM, stronger effect = higher value
[4] = TOR pathway LAP4-GFP level changes – S. cerevisiae, multiplex flow cytometry, primary screen (AID 1873;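 active = GFP signal, as percent of the solvent control, above the screen mean plus 3 SD, about 149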); conditions: S. cerevisiae LAP4-GFP expression, 3 h, at 10 µM, stronger effect = higher value
[5] = yeast AGP1-GFP level changes, GLN3 branch – cell-based, multiplex flow cytometry, S. cerevisiae, primary screen (AID 1887;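 active = GFP signal above the screen-wide mean plus 3 SD, that is over about 124.5% of the solvent control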;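 also: AGP1-GFP fusion strain of S. cerevisiae within a five-strain barcoded multiplex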); conditions: 3 h, at 10 µM, stronger effect = higher value
[6] = reduced mouse 2C T cell binding to pMHC/ICAM-1 vesicles – MLPCN validation set, flow cytometry, LFA-1/ICAM-1 modulator project, pilot screen (AID 2523;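 active = response below a set limit, under 55% cells CD8-positive and vesicle-bound, and CD8 cells' 90th-percentile brightness under 279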;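 as to vesicle binding response: mean PE anti-B7-1 fluorescence of CD8+ cells relative to row control; 100% = QL9-loaded vesicles with DMSO vehicle in the same plate row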); conditions: 2C mouse CD8+ T cells, at 7 µM, stronger effect = lower value; double positive events: measured here: CD8+/vesicle+ event percentage
[7] = target: Integrin beta-1 (Homo sapiens) + Integrin alpha-4 (Homo sapiens) (UniProt P13612+P05556); experiment: alpha4beta1 integrin LIBS antibody binding reduction – U937 cells, HUTS-21 mAb, flow cytometry, validation set, VLA-4 allosteric modulator project, pilot screen (AID 2674;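 active = inhibition above 50%, about 3 SD of the validation set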;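 also: antibody binding induced by the VLA-4 ligand LDV present at three times its Kd; 0% = LDV ligand with antibody and no compound and 100% = antibody without LDV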); conditions: HUTS-21 LIBS mAb binding, at 6.7 µM, stronger effect = higher value, binding induced by LDV ligand
[8] = calorie-restriction mimetic ROS inhibitors, yeast – validation compound set, pilot screen (AID 2706;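 active = superoxide response below 65% of plate, a cut near 3 SD across the whole screen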;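 also: yeast exposed to compound for one week at 30 degrees C before staining; 100% = mean of all compound wells on the same plate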); conditions: S. cerevisiae aging, superoxide DHE fluorescence; at 10 µM; stronger effect = lower value
[9] = target: Beta-adrenergic receptor kinase 1 (Homo sapiens) (UniProt P25098); experiment: GRK2 binders displacing RNA aptamer, biochemical, validation, human GRK2, bead flow cytometry (AID 488806;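 active = aptamer binding inhibition above 30%, about 3 SD of noise from non-fluorescent compounds; inactive = inhibition at or below 30%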); conditions: bead-bound GRK2, FAM-aptamer displacement, at 10 µM, stronger effect = higher value
[10] = target: Beta-2 adrenergic receptor (Homo sapiens) (UniProt P07550); experiment: agonist-induced loss of surface beta2AR – cell-based, FAP fluorogen, flow cytometry, validation set, pilot screen (AID 504459;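 active = percent response above 42, roughly 3 SD of non-fluorescent test compounds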;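 also: agonist-driven loss of surface beta2AR via internalization measured by FAP dye flow cytometry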); conditions: Am2.2-beta2AR cells, at 10 µM, stronger effect = higher value
[11] = target: AP-2 complex subunit beta (Homo sapiens) (UniProt P63010); experiment: beta-arrestin/AP2 interaction blockers – biochemical, validation set, GST-AP2 beads, flow cytometry, pilot screen (AID 504541;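 active = inhibition above 54%, about 3 SD of non-fluorescent compounds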;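 also: AP2 carries R879A mutation and is captured from E. coli lysate; bead-bound FITC arrestin peptide fluorescence measuring arrestin peptide binding to AP2; 0% = DMSO wells and 100% = excess unlabeled arrestin peptide control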); conditions: FITC arrestin peptide, at 10 µM, stronger effect = higher value, AP2 beta2 appendage fragment, R879A mutant
[12] = cytosolic pH regulators acting via V-ATPase – S. cerevisiae, pHLuorin, HTS validation (AID 504600; in the data active = response above about 15%;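 also: plate controls were DMSO for no effect and reference compound for full effect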); conditions: V-ATPase proton transport, at 10 µM, stronger effect = higher value
[13] = test system: anti-desmoglein-3 scFv antibody binding to human DSG3; experiment: blockers of pathogenic pemphigus antibody–desmoglein-3 binding – biochemical, validation compound set, bead-based, flow cytometry, pilot screen (AID 588368;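 active = binding below the plate cutoff, the plate median minus 3 SD, with a reading above zero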;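 also: signal is the median channel fluorescence of bead-bound GFP antibody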); conditions: Protein G beads, DSG3-Fc, scFv-GFP binding, at 10 µM, stronger effect = lower value
[14] = Nile Red efflux blockade in pump-expressing yeast – validation compound set, multiplex, phenotypic, pilot screen (AID 588506;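 active = efflux inhibition above 0.42, the validation set average plus 4 SD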;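 also: Nile Red retained in cells so higher fluorescence means more efflux inhibition; 0 = negative control wells and 1 = enniatin B 25 µM full block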); conditions: S. cerevisiae pump-expressing triplex, Nile Red efflux flow cytometry; at 10 µM; stronger effect = higher value; the pumps come from Candida albicans
[15] = target: ATP-binding cassette sub-family B member 6 (Homo sapiens) (UniProt Q9NP58); experiment: blockers of ABCB6-driven porphyrin uptake – K562-ABCB6 cells, flow cytometry, validation set, pilot screen (AID 588550;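 active = inhibition above the screen-wide mean plus 3 SD, about 51%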;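 also: 0% = DMSO wells and 100% = benzethonium chloride 70 µM positive control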); conditions: K562-ABCB6 porphyrin accumulation, 1 h, at 10 µM, stronger effect = higher value
[16] = AML differentiation inducers, ER-HoxA9 marrow cells – cell-based, GFP/MAC1 double positive, flow cytometry, validation set, primary screen (AID 588685); conditions: stronger effect = higher value, normalized: vehicle 0, fulvestrant 100;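 also: compound exposure lasts four days before antibody staining and flow analysis; 0% = DMSO wells and 100% = 5 µM fulvestrant positive control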

AP-2 complex subunit beta (Homo sapiens), sequence (P63010 whole entry, looked up, the tested form may be a part, one chain of several): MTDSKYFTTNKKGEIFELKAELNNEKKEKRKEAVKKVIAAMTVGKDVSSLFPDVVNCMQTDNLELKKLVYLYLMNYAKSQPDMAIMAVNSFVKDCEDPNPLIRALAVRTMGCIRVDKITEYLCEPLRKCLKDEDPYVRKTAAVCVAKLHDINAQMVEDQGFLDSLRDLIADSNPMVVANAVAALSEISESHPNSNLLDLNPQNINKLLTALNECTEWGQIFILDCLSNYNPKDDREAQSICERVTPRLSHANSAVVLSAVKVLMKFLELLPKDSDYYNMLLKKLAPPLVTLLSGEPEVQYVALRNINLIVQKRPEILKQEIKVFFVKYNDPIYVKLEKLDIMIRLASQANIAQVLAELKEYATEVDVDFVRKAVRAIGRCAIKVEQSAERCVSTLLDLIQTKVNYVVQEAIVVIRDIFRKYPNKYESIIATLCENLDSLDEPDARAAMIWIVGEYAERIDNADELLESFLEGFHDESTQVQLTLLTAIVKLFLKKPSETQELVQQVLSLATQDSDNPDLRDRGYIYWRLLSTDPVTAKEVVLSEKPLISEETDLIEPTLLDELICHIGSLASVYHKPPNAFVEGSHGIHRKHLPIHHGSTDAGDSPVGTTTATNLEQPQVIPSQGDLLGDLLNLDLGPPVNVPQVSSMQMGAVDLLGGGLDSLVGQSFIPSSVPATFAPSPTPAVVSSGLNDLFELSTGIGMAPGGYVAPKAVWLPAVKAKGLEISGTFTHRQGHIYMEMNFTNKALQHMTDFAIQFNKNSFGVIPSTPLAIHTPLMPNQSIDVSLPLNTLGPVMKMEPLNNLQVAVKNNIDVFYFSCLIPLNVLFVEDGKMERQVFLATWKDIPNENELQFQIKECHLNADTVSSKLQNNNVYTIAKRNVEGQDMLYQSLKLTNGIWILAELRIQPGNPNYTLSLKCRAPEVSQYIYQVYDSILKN
Beta-2 adrenergic receptor (Homo sapiens), sequence (P07550 whole entry, looked up): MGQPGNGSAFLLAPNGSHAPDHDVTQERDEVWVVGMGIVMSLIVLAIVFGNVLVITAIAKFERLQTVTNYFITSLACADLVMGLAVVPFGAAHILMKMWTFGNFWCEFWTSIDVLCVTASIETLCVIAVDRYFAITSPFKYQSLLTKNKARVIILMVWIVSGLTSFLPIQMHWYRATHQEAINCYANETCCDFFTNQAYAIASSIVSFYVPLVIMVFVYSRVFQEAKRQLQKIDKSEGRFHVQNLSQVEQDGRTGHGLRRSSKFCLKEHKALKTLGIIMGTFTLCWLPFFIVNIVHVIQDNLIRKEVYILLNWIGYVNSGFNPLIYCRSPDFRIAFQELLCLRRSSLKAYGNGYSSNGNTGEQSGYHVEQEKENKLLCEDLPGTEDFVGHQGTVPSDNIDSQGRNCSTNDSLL
ATP-binding cassette sub-family B member 6 (Homo sapiens), sequence (Q9NP58 whole entry, looked up): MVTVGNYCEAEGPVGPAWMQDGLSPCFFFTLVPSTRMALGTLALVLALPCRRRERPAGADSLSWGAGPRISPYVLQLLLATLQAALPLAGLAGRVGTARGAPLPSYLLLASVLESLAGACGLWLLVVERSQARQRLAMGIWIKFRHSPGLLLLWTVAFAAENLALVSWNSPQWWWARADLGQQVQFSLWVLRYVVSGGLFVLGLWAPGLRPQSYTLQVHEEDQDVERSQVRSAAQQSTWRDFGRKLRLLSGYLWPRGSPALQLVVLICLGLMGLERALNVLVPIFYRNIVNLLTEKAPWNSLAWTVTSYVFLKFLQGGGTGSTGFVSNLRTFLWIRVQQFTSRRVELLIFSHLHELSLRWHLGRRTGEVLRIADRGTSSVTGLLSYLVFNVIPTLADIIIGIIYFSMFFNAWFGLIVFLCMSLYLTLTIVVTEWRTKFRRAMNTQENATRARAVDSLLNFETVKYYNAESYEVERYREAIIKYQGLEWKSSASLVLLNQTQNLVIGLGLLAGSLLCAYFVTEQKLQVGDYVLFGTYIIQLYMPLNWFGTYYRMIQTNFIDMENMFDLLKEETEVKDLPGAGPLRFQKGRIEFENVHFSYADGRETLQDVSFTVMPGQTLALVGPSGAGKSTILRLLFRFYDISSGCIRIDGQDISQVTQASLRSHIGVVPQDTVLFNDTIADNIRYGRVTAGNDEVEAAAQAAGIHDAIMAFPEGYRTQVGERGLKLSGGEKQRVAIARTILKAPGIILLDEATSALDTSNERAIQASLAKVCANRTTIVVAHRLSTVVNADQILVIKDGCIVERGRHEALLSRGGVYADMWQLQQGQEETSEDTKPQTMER
Integrin beta-1 (Homo sapiens) + Integrin alpha-4 (Homo sapiens), sequence (P05556 whole entry, looked up): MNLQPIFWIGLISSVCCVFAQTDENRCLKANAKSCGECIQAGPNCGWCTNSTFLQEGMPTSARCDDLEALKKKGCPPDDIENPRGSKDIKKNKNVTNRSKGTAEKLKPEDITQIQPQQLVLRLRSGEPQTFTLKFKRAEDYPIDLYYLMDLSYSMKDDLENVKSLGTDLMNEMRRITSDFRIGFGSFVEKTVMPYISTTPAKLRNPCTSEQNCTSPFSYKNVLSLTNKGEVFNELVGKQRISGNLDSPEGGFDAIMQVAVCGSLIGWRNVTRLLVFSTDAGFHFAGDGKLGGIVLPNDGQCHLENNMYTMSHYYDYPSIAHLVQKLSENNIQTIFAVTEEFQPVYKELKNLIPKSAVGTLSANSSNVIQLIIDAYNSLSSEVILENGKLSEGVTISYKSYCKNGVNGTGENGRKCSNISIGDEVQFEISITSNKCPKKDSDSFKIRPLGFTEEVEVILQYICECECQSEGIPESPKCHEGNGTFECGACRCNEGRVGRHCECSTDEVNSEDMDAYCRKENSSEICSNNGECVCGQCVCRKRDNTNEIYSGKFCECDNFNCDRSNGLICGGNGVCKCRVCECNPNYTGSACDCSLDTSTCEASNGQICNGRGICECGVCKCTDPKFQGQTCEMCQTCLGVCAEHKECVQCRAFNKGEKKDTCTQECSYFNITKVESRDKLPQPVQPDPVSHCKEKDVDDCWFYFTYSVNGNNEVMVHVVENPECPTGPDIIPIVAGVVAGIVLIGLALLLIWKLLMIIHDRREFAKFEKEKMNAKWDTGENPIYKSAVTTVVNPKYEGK
Integrin beta-1 (Homo sapiens) + Integrin alpha-4 (Homo sapiens), sequence (P13612 whole entry, looked up): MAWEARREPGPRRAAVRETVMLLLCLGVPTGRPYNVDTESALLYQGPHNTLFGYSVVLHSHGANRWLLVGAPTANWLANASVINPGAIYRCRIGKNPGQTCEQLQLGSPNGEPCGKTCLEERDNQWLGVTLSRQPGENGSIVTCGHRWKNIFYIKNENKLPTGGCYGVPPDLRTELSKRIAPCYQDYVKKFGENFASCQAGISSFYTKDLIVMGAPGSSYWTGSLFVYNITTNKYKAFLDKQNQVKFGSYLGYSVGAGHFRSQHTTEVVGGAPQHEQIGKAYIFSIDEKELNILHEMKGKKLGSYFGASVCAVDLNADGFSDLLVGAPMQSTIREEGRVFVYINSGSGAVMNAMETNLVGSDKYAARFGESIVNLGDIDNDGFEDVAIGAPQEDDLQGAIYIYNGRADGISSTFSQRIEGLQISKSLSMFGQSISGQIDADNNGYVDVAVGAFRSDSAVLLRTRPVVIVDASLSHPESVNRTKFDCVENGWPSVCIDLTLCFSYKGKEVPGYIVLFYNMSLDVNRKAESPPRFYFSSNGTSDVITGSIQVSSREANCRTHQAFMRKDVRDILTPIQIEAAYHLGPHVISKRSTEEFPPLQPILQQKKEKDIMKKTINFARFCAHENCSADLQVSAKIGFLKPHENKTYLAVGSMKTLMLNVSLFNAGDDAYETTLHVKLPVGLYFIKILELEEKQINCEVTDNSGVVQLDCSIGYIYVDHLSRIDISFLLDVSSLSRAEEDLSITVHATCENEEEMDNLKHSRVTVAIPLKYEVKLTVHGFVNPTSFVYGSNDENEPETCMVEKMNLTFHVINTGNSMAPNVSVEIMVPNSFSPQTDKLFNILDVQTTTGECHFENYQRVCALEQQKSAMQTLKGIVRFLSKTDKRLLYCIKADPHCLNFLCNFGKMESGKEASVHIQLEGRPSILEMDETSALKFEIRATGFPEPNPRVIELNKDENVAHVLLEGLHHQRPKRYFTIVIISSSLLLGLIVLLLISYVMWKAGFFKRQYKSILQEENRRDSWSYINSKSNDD
Beta-adrenergic receptor kinase 1 (Homo sapiens), sequence (P25098 whole entry, looked up): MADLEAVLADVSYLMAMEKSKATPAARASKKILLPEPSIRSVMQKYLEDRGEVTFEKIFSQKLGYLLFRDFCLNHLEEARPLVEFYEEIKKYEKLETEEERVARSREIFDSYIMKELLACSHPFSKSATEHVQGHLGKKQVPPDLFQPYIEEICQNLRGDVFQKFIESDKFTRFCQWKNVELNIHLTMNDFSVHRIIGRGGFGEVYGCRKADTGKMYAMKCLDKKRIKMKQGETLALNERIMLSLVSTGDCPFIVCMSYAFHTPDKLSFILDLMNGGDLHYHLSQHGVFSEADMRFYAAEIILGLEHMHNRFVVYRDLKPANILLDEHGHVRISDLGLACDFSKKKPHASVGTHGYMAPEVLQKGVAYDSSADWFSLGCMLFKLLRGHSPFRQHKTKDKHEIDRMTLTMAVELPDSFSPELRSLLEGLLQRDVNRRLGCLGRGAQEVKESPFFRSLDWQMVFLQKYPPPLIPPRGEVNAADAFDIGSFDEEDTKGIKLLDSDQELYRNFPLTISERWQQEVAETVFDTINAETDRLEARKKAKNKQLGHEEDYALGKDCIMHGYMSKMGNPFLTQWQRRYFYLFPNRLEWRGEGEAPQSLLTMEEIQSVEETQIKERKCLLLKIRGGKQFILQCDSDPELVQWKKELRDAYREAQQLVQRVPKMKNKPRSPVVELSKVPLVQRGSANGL

Structure (SMILES)	percent of DMSO control GFP [1]	GFP response vs DMSO [2]	percent response of DMSO control [3]	GFP response vs DMSO [4]	GFP response, % of DMSO [5]	double positive events [6] [%]	vesicle binding response [6]	inhibition [7]	superoxide response (% of plate) [8]	aptamer binding inhibition [9]	response [10]	inhibition [11]	response [12]	binding (% of control) [13]	efflux inhibition (fraction of control) [14]	inhibition [15]	differentiation response [16]
Cn1cc(CN2CCN(CCO)CC2)c(-c2ccc(Oc3ccccc3)cc2)n1	102% (inactive)	102% (inactive)	96.7% (inactive)	114% (inactive)	100% (inactive)	61	244% (inactive)	13.2% (inactive)	82.1% (inactive)	0% (inactive)	11.3% (inactive)	-1.86% (inactive)	3.7% (inactive)	99.7% (inactive)	-0.28 (inactive)	6% (inactive)	15.2% (inactive)
O=c1c2ccccc2nc2n1CCCN2	103% (inactive)	97.4% (inactive)	111% (inactive)	98.2% (inactive)	103% (inactive)	50.4	72.9% (active)	-7.25% (inactive)	102% (inactive)	-1% (inactive)	-10.8% (inactive)	-9.42% (inactive)	-1.39% (inactive)	102% (inactive)	-0.1 (inactive)	2% (inactive)	-16.8% (inactive)
Cc1ccc(N2CCN(C(=S)c3ccc(-c4cccc([N+](=O)[O-])c4)o3)CC2)cc1	98.1% (inactive)	103% (inactive)	109% (inactive)	126% (inactive)	124% (inactive)	61.7	217% (inactive)	-4.52% (inactive)	89.3% (inactive)	3% (inactive)	-41.3% (inactive)	1.79% (inactive)	-4.54% (inactive)	102% (inactive)	-0.13 (inactive)	3% (inactive)	-9.91% (inactive)
Cc1ccc(C2=NOC(=O)/C2=C\C=C\c2ccccc2)cc1	107% (inactive)	101% (inactive)	108% (inactive)	139% (inactive)	73.5% (inactive)	69.9	167% (inactive)	33.8% (inactive)	113% (inactive)	-4% (inactive)	34% (inactive)	13% (inactive)	-2.56% (inactive)	105% (inactive)	-0.17 (inactive)	-16% (inactive)	-4.57% (inactive)
COc1ccc2oc(C)c(C(N)=O)c2c1	99.5% (inactive)	109% (inactive)	91% (inactive)	118% (inactive)	102% (inactive)	61.6	132% (inactive)	6.4% (inactive)	96% (inactive)	4% (inactive)	-0.3% (inactive)	7.21% (inactive)	-6.34% (inactive)	100% (inactive)	-0.21 (inactive)	-9% (inactive)	-8.8% (inactive)
COc1cc(C(=O)NCCCCCC(=O)O)cc(OC)c1OC	104% (inactive)	105% (inactive)	102% (inactive)	103% (inactive)	108% (inactive)	65.5	199% (inactive)	5.61% (inactive)	100% (inactive)	2% (inactive)	11.2% (inactive)	-5.4% (inactive)	1.93% (inactive)	101% (inactive)	-0.23 (inactive)	1% (inactive)	-19.2% (inactive)
CCN(CC)CC#CCOC(=O)C(O)(c1ccccc1)C1CCCCC1 (stereo unspecified)	91.1% (inactive)	132% (inactive)	110% (inactive)	83.1% (inactive)	91.2% (inactive)	62.3	181% (inactive)	10.3% (inactive)	112% (inactive)	4% (inactive)	14.8% (inactive)	-2.84% (inactive)	-0.18% (inactive)	104% (inactive)	0.3 (inactive)	8% (inactive)	-1.64% (inactive)
O=C(Nc1cccc(C(=O)O)c1)/C(=C\c1ccccc1)NC(=O)c1ccccc1	105% (inactive)	98.3% (inactive)	106% (inactive)	84.8% (inactive)	100% (inactive)	58.1	150% (inactive)	-1.49% (inactive)	95.7% (inactive)	5% (inactive)	-3.48% (inactive)	0.49% (inactive)	0.44% (inactive)	99% (inactive)	0.14 (inactive)	15% (inactive)	11% (inactive)
Nc1ccc2nc(Cc3ccccc3)[nH]c2c1	90.2% (inactive)	150% (active)	108% (inactive)	82.5% (inactive)	89.4% (inactive)	60.5	192% (inactive)	3.55% (inactive)	102% (inactive)	7% (inactive)	10.6% (inactive)	-0.76% (inactive)	-0.84% (inactive)	98% (inactive)	0.48 (active)	3% (inactive)	15.6% (inactive)
COc1cc(CO)ccc1OCc1nnnn1-c1ccc(C)cc1	102% (inactive)	105% (inactive)	102% (inactive)	95.9% (inactive)	101% (inactive)	58.4	163% (inactive)	2.93% (inactive)	107% (inactive)	-1% (inactive)	6.38% (inactive)	-5.08% (inactive)	10.4% (inactive)	97.3% (inactive)	0.64 (active)	-8% (inactive)	-1.65% (inactive)
COc1ccc2[nH]c(=O)c(CN(C(=O)c3ccco3)C(C)C)cc2c1	91.7% (inactive)	148% (active)	103% (inactive)	83.6% (inactive)	92.6% (inactive)	72.1	221% (inactive)	4.52% (inactive)	108% (inactive)	3% (inactive)	-2.75% (inactive)	-1.83% (inactive)	-5.39% (inactive)	101% (inactive)	0.41 (inactive)	9% (inactive)	0% (inactive)
CCCCCCCCCC(=O)OCC(O)CO (stereo unspecified)	105% (inactive)	105% (inactive)	102% (inactive)	103% (inactive)	93.4% (inactive)	65.4	163% (inactive)	-10.8% (inactive)	116% (inactive)	4% (inactive)	-2% (inactive)	59.4% (active)	-4.17% (inactive)	96.3% (inactive)	0.18 (inactive)	5% (inactive)	9.04% (inactive)
C[C@]12CC[C@@H]3c4ccc(O)cc4CC[C@H]3[C@@H]1CCC2=O	101% (inactive)	100% (inactive)	95.4% (inactive)	125% (inactive)	94.8% (inactive)	60.6	34.4% (inactive)	-13.9% (inactive)	98.7% (inactive)	2% (inactive)	-0.01% (inactive)	9.61% (inactive)	-0.09% (inactive)	98.9% (inactive)	-0.32 (inactive)	8% (inactive)	0.24% (inactive)
O=C(Nc1ccc(F)c([N+](=O)[O-])c1)c1ccc2c(c1)OCCO2	106% (inactive)	103% (inactive)	104% (inactive)	108% (inactive)	100% (inactive)	63	5830% (inactive)	-1.49% (inactive)	94% (inactive)	2% (inactive)	1.51% (inactive)	-13.5% (inactive)	3.69% (inactive)	92.4% (inactive)	-0.01 (inactive)	15% (inactive)	5.13% (inactive)
COC(=O)c1ccc(NC(=O)C23CCC(C)(C(=O)O2)C3(C)C)cc1 (stereo unspecified)	95.2% (inactive)	104% (inactive)	102% (inactive)	115% (inactive)	106% (inactive)	64.8	195% (inactive)	-2.82% (inactive)	99.7% (inactive)	2% (inactive)	-24.2% (inactive)	1.74% (inactive)	-1.33% (inactive)	110% (inactive)	-0.04 (inactive)	6% (inactive)	-4.99% (inactive)
COc1ccc(-c2c3c(=O)n(C)c(=O)n(C)c3cn2C2CCCCC2)cc1	95.2% (inactive)	109% (inactive)	88.2% (inactive)	113% (inactive)	92.6% (inactive)	58.5	132% (inactive)	-14.1% (inactive)	106% (inactive)	-1% (inactive)	14.9% (inactive)	1.05% (inactive)	2.1% (inactive)	95.5% (inactive)	0.05 (inactive)	9% (inactive)	-16.8% (inactive)
Cc1ccc2nc(N=C(N)N)nc(C)c2c1	111% (inactive)	107% (inactive)	110% (inactive)	114% (inactive)	118% (inactive)	58.7	124% (inactive)	-13.2% (inactive)	91.5% (inactive)	-1% (inactive)	-5.11% (inactive)	0.05% (inactive)	5.97% (inactive)	109% (inactive)	-0.02 (inactive)	5% (inactive)	-8.96% (inactive)
CCn1c(C)cc2c(c1=O)C(c1ccccc1)C(C(=O)OC)=C(N)O2 (stereo unspecified)	102% (inactive)	105% (inactive)	98.3% (inactive)	108% (inactive)	111% (inactive)	58.8	167% (inactive)	18.5% (inactive)	108% (inactive)	4% (inactive)	-32.4% (inactive)	1.11% (inactive)	-16.3% (inactive)	102% (inactive)	0.04 (inactive)	7% (inactive)	4.86% (inactive)
